From PubChem
In the library only some 2.1% were active in any assay of this set; here they are far more common.
ADAM17 inh = ADAM17 inhibition, QFRET primary screen; hit rate 0.83% among 370,000; recombinant ADAM17, EDANS/DABCYL FRET peptide cleavage; P78536; inhibition, % at 6.95 µM; AID 720648;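 active = inhibition above the mean of compounds lying between control limits plus 3 SD, set per campaign, cut at about 8.5% in these data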
Rce1 inhib = yeast Ras-converting enzyme inhibition. yeast membranes, quenched prenylated peptide cleavage fluorescence. hit rate 0.27% among 290,000. Q03530. AID 2563. calls only;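 active = fall in fluorescence gain of 50% or more versus controls, with final raw signal at or below 3038400; inconclusive = same 50% fall but final raw signal above 3038400; inactive = fall in fluorescence gain under 50%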
PLCb3 inh = inhibitors of human phospholipase C beta3 | Q01970 | Purified PLC-beta3, fluorogenic substrate, fluorescence | inhibition, % at 12.2 µM | hit rate 0.18% among 370,000; in the data active = inhibition above about 11%
ADAM10 inh = inhibitors of human ADAM10. O14672. recombinant ADAM10, EDANS/DABCYL FRET peptide cleavage, 3 h. inhibition, % at 7 µM. hit rate 0.62% among 370,000;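 active = inhibition above a per-campaign cutoff equal to the mean of compounds falling between control-based bounds plus 3 SD, cut at about 20% in these data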
Target sequence (O14672 214-748 limits assumed): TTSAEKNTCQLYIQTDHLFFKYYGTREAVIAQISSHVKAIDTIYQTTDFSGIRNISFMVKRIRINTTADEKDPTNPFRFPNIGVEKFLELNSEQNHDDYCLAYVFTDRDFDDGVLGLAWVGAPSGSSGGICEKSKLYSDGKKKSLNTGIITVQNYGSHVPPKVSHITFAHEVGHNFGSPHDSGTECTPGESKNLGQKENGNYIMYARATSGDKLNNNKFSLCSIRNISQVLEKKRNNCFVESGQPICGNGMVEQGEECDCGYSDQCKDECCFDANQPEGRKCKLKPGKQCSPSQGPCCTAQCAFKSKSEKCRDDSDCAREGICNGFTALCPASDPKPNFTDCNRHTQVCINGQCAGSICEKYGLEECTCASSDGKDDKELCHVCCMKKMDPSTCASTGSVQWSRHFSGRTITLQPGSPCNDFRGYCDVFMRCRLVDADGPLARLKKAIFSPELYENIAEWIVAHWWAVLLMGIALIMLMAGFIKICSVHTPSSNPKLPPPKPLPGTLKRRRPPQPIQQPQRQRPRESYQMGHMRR
PLC-gamma1 inh = inhibitors of human phospholipase C gamma1; inhibition, % at 12.2 µM; purified PLC-gamma1, fluorogenic substrate, fluorescence; AID 720700; P19174; hit rate 0.84% among 370,000; in the data active = inhibition above about 9.5%
ADAM10 confirm = confirmation of inhibitors of human ADAM10 | hit rate 1% among 2,100 | inhibition, % at 6.95 µM | AID 743208 | shares compounds with ADAM10 inh | ADAM10 QFRET peptide cleavage, EDANS fluorescence;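 active = inhibition above about 20% chosen separately for each screening run, limit read from the data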
ADAM17 ctr = counter-screen for ADAM10 exosite inhibitors: inhibitors of human ADAM17; AID 743214; hit rate 0.5% among 2,100; inhibition, % at 6.95 µM; shares compounds with ADAM10 inh; ADAM17 QFRET peptide cleavage, EDANS fluorescence;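 active = mean triplicate inhibition above the solvent-only control wells' mean plus 3 SD, cut at about 12% in these data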
Numbers stand for hits; 0 = inactive; ? = inconclusive; - = no result shown; + = active, no number.

SMILES	ADAM17 inh	Rce1 inhib	PLCb3 inh	ADAM10 inh	PLC-gamma1 inh	ADAM10 confirm	ADAM17 ctr
FC(F)C(F)(F)C(F)(F)C(F)(F)c1cc(-c2ccccc2)n[nH]1	0	0	0	23.4	0	0	0
O=C(CSc1nnc(COc2ccc(F)cc2)o1)N1c2ccccc2CCc2ccccc21	0	0	0	20.1	0	0	0
O=C(c1ccccc1)c1c[nH]c(C(=O)NNc2ccccc2)c1	0	0	0	0	0	-	-
Oc1cccc(/C=N/N(Cc2ccccc2)c2ccccc2)c1	0	-	0	22.3	0	0	0
Cc1ccc(C(=O)c2c3ccccc3[n+]([O-])n2CCO)cc1	0	+	0	0	0	-	-
O=C(Cn1nnc2ccccc2c1=O)NCC1CCC(C(=O)O)CC1 (configuration not stated)	0	0	0	0	0	-	-
CCCCC[C@@H](C)N1C[C@@H](COCc2ccccc2)Oc2cc(N3CC[C@@H](O)C3)ccc2S1(=O)=O	0	-	0	20.5	0	0	0
Cc1cccc(C)c1NC(=O)C1(C)CN(S(C)(=O)=O)CC(=O)N1CCc1ccccc1F (configuration not stated)	0	-	0	0	0	-	-
Cc1ccc(NC(=O)c2cc(-c3ccc(F)cc3)on2)cc1C	0	0	0	0	0	-	-
Cc1n[nH]c(C)c1N=Nc1ccc(Br)cc1	0	0	0	20.9	0	0	0
CC(C)(C)c1ccc(OCCC(=O)Nc2cccc(S(=O)(=O)N3CCCCC3)c2)cc1	0	0	0	24	0	0	0
Cn1c(NCc2cc(Br)ccc2O)nc2ccccc21	0	0	0	20.6	0	0	0
CCc1nc2ccc(C(=O)N(CC)CCN(C)C)cn2c1N(C)C(=O)c1cccc(OC)c1	0	-	0	0	0	-	-
Cc1nnc(NC(=O)c2c(-c3ccccc3Cl)noc2C)s1	0	0	0	0	0	-	-
COc1ccc(C(=O)COC(=O)/C=C/c2ccc(S(=O)(=O)Nc3cccc(S(N)(=O)=O)c3)cc2)cc1	0	0	0	21	0	0	0
CCc1cccc(C)c1NC(=O)CCN1C(=O)NC(C)(C)C1=O	0	-	0	0	0	-	-
Cc1cc(NS(=O)(=O)c2ccc(NC(=O)c3ccco3)cc2)no1	0	0	0	0	0	-	-
Cc1ccc(NS(=O)(=O)c2ccc(NC(=O)c3cccc(NC(=O)C(C)C)c3)cc2)cc1	0	0	0	23.5	0	0	0
O=C(Nc1ccc(F)c(Cl)c1)c1csc(COCCO)n1	0	-	0	0	0	-	-
O=C(NCc1ccco1)c1cnn2c1NC(c1ccccc1)CC2C(F)(F)F (configuration not stated)	0	0	0	0	0	-	-
COc1ccc(O)cc1CN1CCN(c2ncc(Cc3ccccc3)cn2)CC1	0	-	0	0	0	-	-
O=C(NCc1cn(-c2ccccc2)nc1-c1ccc(F)cc1)c1cccc([N+](=O)[O-])c1	0	0	0	21.3	0	0	0
S=C(Nc1ccccc1Cl)NC1CC2CCCC(C1)N2C1CC1 (configuration not stated)	0	0	0	0	0	-	-
Cc1nc(N2CCOCC2)c2cc(-c3ccccc3)sc2n1	0	+	0	0	0	-	-
CCC(=O)Nc1c2c(nn1-c1ccc(OC)cc1)CS(=O)C2 (configuration not stated)	0	0	0	0	0	-	-
CCN(CC)S(=O)(=O)c1ccc(S(=O)(=O)N2CCC(N3CCCCC3)CC2)cc1	0	0	0	0	0	-	-
